Measured potencies and affinities stand elsewhere. Activity calls are given as the source filed them.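 The calls were made as follows: active = compounds lowering cell ATP signal whose fitted half-maximal concentration is at most twice the top tested dose; inconclusive = flat curve with 30 to 70% signal loss, or poor fit; inactive = the rest.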
assay: HEK293T cell cytotoxicity, dose response, cytotoxicity control, CellTiter-Glo luminescence, dry powder, set 6 (AID 651949); conditions: HEK293T viability, CellTiter-Glo ATP luminescence, 48 h; series mostly up to 26 µM

SMILES | outcome
FC(F)(F)c1ccccc1CSc1nnc(-c2ccccc2)o1 | inactive
Clc1ccc(CSc2nnc(-c3ccccc3)o2)cc1 | inactive
CS(=O)(=O)c1ccccc1CSc1nnc(-c2ccccc2)o1 | inactive
FC1(F)CCN(CCSc2nnc(-c3ccccc3)o2)CC1 | inactive
N#Cc1ccccc1CSc1nnc(-c2ccccc2)o1 | inactive
c1ccc(Cn2cc(CSc3nnc(-c4ccccc4)o3)nn2)cc1 | inactive
Brc1cccc(-c2nnc(SCc3ccccn3)o2)c1 | inactive
Fc1ccc(CSc2nnc(-c3ccncc3)o2)cc1 | inactive
c1ccc(-c2nnc(SCc3ccccn3)o2)cc1 | inactive
O=S(Cc1cn(-c2ccccc2)nn1)c1nnc(-c2ccc(Cl)cc2)o1 (stereo unspecified) | inactive
c1ccc(CSc2nnc(-c3ccncc3)o2)nc1 | inactive
N#Cc1ccc(CSc2nnc(-c3ccccc3)o2)cc1 | inactive
CS(=O)(=O)c1ccccc1-c1nnc(SCc2ccccc2)o1 | inactive
c1ccc(CSc2nnc(-c3cc4ccccc4o3)o2)cc1 | inactive
c1ccc(CSc2nnc(-c3cccnc3)o2)cc1 | inactive
Brc1ccc(CSc2nnc(-c3ccccc3)o2)cc1 | inactive
[O-][n+]1ccccc1CSc1nnc(-c2ccccc2)o1 | inactive
COc1ccccc1CSc1nnc(-c2ccccc2)o1 | inactive
FC(F)(F)c1ccc(-c2nnc(SCc3ccccc3)o2)cc1 | inactive
O=S(Cc1cn(Cc2ccccc2)nn1)c1nnc(-c2ccc(Cl)cc2)o1 (stereo unspecified) | inactive
O=S(=O)(Cc1ccccc1)c1nnc(-c2ccccc2)o1 | inactive

From PubChem BioAssay AID651949 (Broad Institute, 2012)
